Experimental data published in PMC12136788.
Where a chain is given by its changes, count along the chain named. Over roughly 5,800 sequences, “enrichment r” has its median near 0.54; the highest 2% begin near 16. Many of the other results were omitted from the sample, so the highest values are more common in it than they were.

B1: chr10:128104542:128104643:-|CDS|ENSG00000148773|msi1|total|mutant (ssRNA)
RNA: GGGAGUUCUACAGUCCGACGAUCAAGUGAUGAGAAAAAUAUCAACACAUUUGUGGAAACUCCAGUGCAGAAACUGGACCUGCCCGGAAAUUUACCUGGCAGCAAGAGACAGCCACAGACUCCUAAGGAAAAGGCUGAGGCUCUCAACAGAGGAUUGAGCAUCA
B2: chr4:138167974:138168075:-|3pUTR|ENSG00000151012|msi1|total|mutant (ssRNA)
RNA: GGGAGUUCUACAGUCCGACGAUCCACAAAAUCUGCAUUGUCCAUGUGAGUAAAGUAAAAUAAUUCCUGUUAUUUUUUUCUGUCCGAAAUAAGUAUGGAGGAUAUGUUUUUAAAAAUUUAUGAGUUAAUUGAAAUAUCCAUAUACAACAGAGGAUUGAGCAUCA
B3: chr5:38481646:38481747:-|CDS|ENSG00000113594|unk|total|mutant (ssRNA)
RNA: GGGAGUUCUACAGUCCGACGAUCCAGACCUCAGGCCAAUGUAAAUACAUGGAAUUCCGUGUCUCCAGACUCUCCCCGAUCCACCGACAGCAACAGUGAGAUUGUCUCAUUUGGAAGUCCAUGCUCCAUUAAUUCCCGACAAUUCAACAGAGGAUUGAGCAUCA
B4: chr13:69700593:69701701:-|three_prime_utr|ENSG00000150361|control|control|control (ssRNA)
RNA: GGGAGUUCUACAGUCCGACGAUCUUGAAUGGCAAGAAUGAGAACUUCCAGAGAUGAAAACUCUUCAAGAACAAGGAUCUCUGUAGCGUUACCUACUGAUGUUGAAAGAGUUAGUAGAUCAAACAGAAUAGUAGGAAACAAGAACAACAGAGGAUUGAGCAUCA
B5: ENSG00000198589:be:win_251|CDS|ENSG00000198589|bound_else_gene|NA|bound_elsewhere_windowed (ssRNA)
RNA: GGGAGUUCUACAGUCCGACGAUCUCAUUAUCCAAGAAGGUGAGAGUAUUAACUGCAUGGUGGACCUACUGGAAAAAUGUGACAUUACGUGCCAAGCAGAAGUCUGGAGCAUGUUUACAGCCAUUCUGAAGAAAAGCAUACGGACAACAGAGGAUUGAGCAUCA
B6: chr11:27368498:27368690:-|CDS|ENSG00000205213|msi1|FALSE|unique (ssRNA)
RNA: GGGAGUUCUACAGUCCGACGAUCACCCCUUUGUUUGCCAUUUCCUACAGGUGAAACGCCAUCAUUAGGAUUCACUGUAACGUUAGUGCUAUUAAACUCACUAGCAUUUUUAUUAAUGGCCGUUAUCUACACUAAACUAUACUGCAACAGAGGAUUGAGCAUCA
B7: chr7:123692404:123692516:-|CDS|ENSG00000106299|unk|FALSE|unique (ssRNA)
RNA: GGGAGUUCUACAGUCCGACGAUCCCUGCCUUCUGAUGGGGACCAUCAGGUUCCAACUACUGCAGGAAACAAAGCAGCUCUUUUAGAUCAAAUUAGAGAGGGUGCUCAGCUAAAAAAAGUGGAGCAGAACAGUCGGCCAGUGUCCAACAGAGGAUUGAGCAUCA
B8: chr5:139396562:139396955:-|CDS|ENSG00000170469|control|control|control (ssRNA)
RNA: GGGAGUUCUACAGUCCGACGAUCAGGGGUCCACAAGGUGGGGGCUUGUAGCCUAGGGGAGGAGCUGGGUCUUUGUUGUCUGGUAGGCACCACCGCUUCCUUUGGGUAUUUAAUCCCUUCCUAUAUAAACAGCCCUGGUUACCCCAACAGAGGAUUGAGCAUCA
B9: ENSG00000070961:be:win_6151|3pUTR|ENSG00000070961|bound_else_gene|NA|bound_elsewhere_windowed (ssRNA)
RNA: GGGAGUUCUACAGUCCGACGAUCCAAUCACUUUUUCUCUUUUAUCCUCUAACCAAAAAAUUGUUUAAUUUUGCAUCCCAAAUGUUUUUAAUCUUUGUAUAUUUUUUAAAAAUCCUUUUCUCCUCAUCAUUGCCUUUUUUGUGGCAACAGAGGAUUGAGCAUCA
B10: chr5:113019263:113019364:+|3pUTR|ENSG00000172795|msi1|FALSE|unique (ssRNA)
RNA: GGGAGUUCUACAGUCCGACGAUCCUCAACUGUGAAUGAAAUUUAGAAAGAUAAUUCUUCAGCAGUUGGUUGAUUAGAUGGGUUAGUGCUUUUGGAAUAUAUAACAGUAGACUUGUAUUCUUUAUGCACUAUACAUAUGAUACGCAACAGAGGAUUGAGCAUCA
B11: chr11:101473508:101473773:-|CDS|ENSG00000137672|control|control|control (ssRNA)
RNA: GGGAGUUCUACAGUCCGACGAUCUCCUCAAAUAAUAUCUGAAGGUCUUUAUGCAAUUGCUGUAGUUUUAAGUUUCUCUAGGAUAGCUUAUAUUUUACCAGCAAAUGAAAGCUUUGGACCUCUGCAGAUAUCACUUGGAAGAACCAACAGAGGAUUGAGCAUCA
B12: ENSG00000070961:be:win_6101|3pUTR|ENSG00000070961|bound_else_gene|NA|bound_elsewhere_windowed (ssRNA)
RNA: GGGAGUUCUACAGUCCGACGAUCUAAAGAUCUUGGAUCCCAUUAUAUAGUAUGUAUAGCUGAAAUCUGUAAUUCAAUCACUUUUUCUCUUUUAUCCUCUAACCAAAAAAUUGUUUAAUUUUGCAUCCCAAAUGUUUUUAAUCUCAACAGAGGAUUGAGCAUCA
B13: chr1:229632307:229632408:+|CDS|ENSG00000135763|unk|total|mutant (ssRNA)
RNA: GGGAGUUCUACAGUCCGACGAUCAUUUUAUAAGAAAAAGCUUGAACUGAAGGAAGAUAUUGUUGAAAGGCUUUGGAUCUAUACCGAUAACAUUUUACACCGCAGAAAAUUGCAGAAUCUCCUCAAGAAUGGAAAGACCAUUAACAACAGAGGAUUGAGCAUCA
B14: chr1:113764432:113764533:-|3pUTR|ENSG00000081019|msi1|total|mutant (ssRNA)
RNA: GGGAGUUCUACAGUCCGACGAUCAAAAUAUUCUGAAACCGGUUAAAUCUUAUAUAAAUAUUACUUUGUGCAAUAUUGUUGUGCCGUUAAAUGCAUAUCCGCAAAGUACCGAGGUCACUGUGUAAACCGACCGAAAAGUAACCACAACAGAGGAUUGAGCAUCA
B15: chr6:75256125:75256201:-|CDS_3pUTR|ENSG00000112697|msi1_unk|FALSE|overlapping (ssRNA)
RNA: GGGAGUUCUACAGUCCGACGAUCUUUGGGGAUUGCUUACAUCGCUGUUGGAUCCAUCUCCUUCCUUCUGGGAGUUGUACUGCUAGUAAUUAAUCAUAAAUAUAGAAACAGUAGUAAUACAGCUGACAUUACCAUUUAAUUUUACAACAGAGGAUUGAGCAUCA
B16: chr1:113764432:113764533:-|3pUTR|ENSG00000081019|msi1|FALSE|bound_elsewhere (ssRNA)
RNA: B14 RNA with C38U, C39A, C83U, C84A, C98U, C99A, C108U, C109A, C130U, C131A
B17: chr10:113908677:113908778:+|3pUTR|ENSG00000196865|unk|total|mutant (ssRNA)
RNA: GGGAGUUCUACAGUCCGACGAUCAGCUAUGCUCCUUACUUACUUCUUUUAUUAUAAACAAAUUCCUUUGCUUUGGCUGAUACCCGCUGAGUCAUUGAUCAUCAUUGGUACCAUGAUAUUGUAAUCUAUGCUGCUAUUUGGCACCAACAGAGGAUUGAGCAUCA
B18: chr10:92030311:92030412:+|3pUTR|ENSG00000095564|unk|FALSE|unique (ssRNA)
RNA: GGGAGUUCUACAGUCCGACGAUCAUAUAAGAUUGAAACUGUAAAAUAUAUGCAACUGUGUGUUAUUUGUAGGAAAUGGUCACUAGAAAGAGCAAAAGAUUAUUCAGGUAUACAGGUUUUUUUUCAUUGUUUAGGAUUUUAACUCAACAGAGGAUUGAGCAUCA
B19: chr8:94436494:94436868:-|CDS|ENSG00000265817|control|control|control (ssRNA)
RNA: GGGAGUUCUACAGUCCGACGAUCAAUAGUAGAAAAGAAUAGAUGUUGGGAUAUCAUAGCAGUUAACUAUAAUGCAAUUGGAGUAGACCGCCCUCCUCGAACAGCACAGGGCCUACGCACCCUUUAUAAAAGGCUCAAAGAAUACAACAGAGGAUUGAGCAUCA
B20: chr6:75256125:75256201:-|CDS_3pUTR|ENSG00000112697|msi1_unk|total|mutant (ssRNA)
RNA: B15 RNA with U83C, A84C, U102C, A103C, U111C, A112C
B21: ENSG00000070961:be:win_1201|CDS|ENSG00000070961|bound_else_gene|NA|bound_elsewhere_windowed (ssRNA)
RNA: GGGAGUUCUACAGUCCGACGAUCAAAAGACCAUGGCUUGCUGAGUGCACACCAAUUUAUAUACAAUACUUUGUGAAGUUCUUCAUUAUUGGAGUUACAGUUUUAGUGGUCGCAGUGCCAGAAGGUCUUCCACUUGCAGUCACGCAACAGAGGAUUGAGCAUCA
B22: chr5:150401636:150402250:-|three_prime_utr|ENSG00000019582|control|control|control (ssRNA)
RNA: GGGAGUUCUACAGUCCGACGAUCCUGCUGCCCAAUCUCCAUCUGUCAACAGGGGCGUGAGGUCCCAGGAAGUGGCCAAAAGCUAGACAGAUCCCCGUUCCUGACAUCACAGCAGCCUCCAACACAAGGCUCCAAGACCUAGGCCAACAGAGGAUUGAGCAUCA

molecular target: MSI1 full-length (mouse, UniProt Q61474 1-362); experiment: nsRBNS (natural sequence RNA bind-n-seq); RBNS binding buffer (assumed for nsRBNS): 25 mM Tris pH 7.5, 150 mM KCl, 3 mM MgCl2, 0.01% Triton X-100, 500 ug/ml BSA, 20 U/ml SUPERase-In, 4 C; UNK is unkempt and MSI1 is Musashi-1; names of the RNAs are library labels; protein concentration not given here; high values mean tight binding
Sequence (Q61474 whole entry): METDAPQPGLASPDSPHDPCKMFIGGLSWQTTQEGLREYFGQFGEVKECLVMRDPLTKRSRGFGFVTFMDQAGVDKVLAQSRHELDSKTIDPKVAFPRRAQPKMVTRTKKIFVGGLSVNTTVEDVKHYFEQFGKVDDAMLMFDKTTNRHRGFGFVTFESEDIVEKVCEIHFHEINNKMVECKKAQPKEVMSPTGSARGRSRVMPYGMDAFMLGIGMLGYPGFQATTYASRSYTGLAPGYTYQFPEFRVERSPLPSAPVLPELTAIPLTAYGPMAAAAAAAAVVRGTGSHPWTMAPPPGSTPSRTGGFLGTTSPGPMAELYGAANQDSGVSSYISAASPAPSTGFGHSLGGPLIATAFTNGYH

Binder	binding signal [enrichment R]
B1	0.365
B2	0.651
B3	0.459
B4	4.13
B5	0.303
B6	1.09
B7	0.703
B8	1.74
B9	3.25
B10	1.92
B11	1.39
B12	30
B13	0.623
B14	0.583
B15	18.4
B16	51.3
B17	3.24
B18	6.54
B19	28.2
B20	0.387
B21	1.51
B22	0.462
